From PubChem BioAssay (NCI)
Compounds without any hit were thinned out: in the full panel of roughly 83,000, 20% have a hit.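 Compound tested at a single concentration for 48 hours in 96-well plates; a percent growth value below 10 was scored as active.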 Unmarked numbers belong to inactive results. Activity calls are given as the source filed them.

System: MDA-MB-468 breast
Experiment: NCI-60 one-dose screen, 48 h (100 = growth as untreated, 0 = no growth, -100 = all killed)
Conditions: 10 µM unless noted

Row | Structure (SMILES) | growth
1 | N=C(N)c1ccc(-c2ccc(-c3cccs3)s2)cc1 | -80.6% (active)
2 | O=S(=O)(NCCCNc1nccc(-c2c(-c3ccc(F)cc3)nc3sccn23)n1)c1ccc2ccccc2c1 | 51.8%
3 | Clc1ccc(-c2csc(N/N=C/c3nc4ccccc4n3C3CC3)n2)cc1 | 90.1%
4 | COc1cc(C(=O)OCCCCCCCCCCC[P+](c2ccccc2)(c2ccccc2)c2ccccc2)ccc1O | -27.7% (active)
5 | Cc1ccc2nc(C)c(-c3nnc(SCc4ccc(C#N)cc4)o3)n2c1 | 87.5%
6 | COc1ccc(C2c3ccc4ccccc4c3Oc3ncn(CCCn4ccnc4)c(=N)c32)cc1OC (centres undefined) | 47.5%
7 | C=C(CNCCO)[C@@H]1CC[C@]2(CO)CC[C@]3(C)[C@H](CC[C@@H]4[C@@]5(C)CCC(NCCO)C(C)(C)[C@@H]5CC[C@]43C)[C@@H]12 (some centres undefined) | 51%
8 | COc1ccccc1N=Nc1c(O)ccc2cc(S(=O)(=O)O)ccc12 | 111%
9 | CCc1ccc2c(c1)N(CCO)C1=C(C(=O)OC1)C2c1cccc(Cl)c1 (centres undefined) | 20.1%
10 | CCOC(=O)c1ccccc1-c1c2ccc(=[N+](C)C)cc-2oc2cc(N(C)C)ccc12 | -17.9% (active)
11 | CCCCC1Nc2nc(SC)n(C)c(=O)c2CN(Cc2ccccc2)C1=O (centres undefined) | 101%
12 | COc1ccc2c(c1)O/C(=C\c1ncc([N+](=O)[O-])n1C)C2=O | -7.9% (active)
13 | Cc1nc2ccccc2c(/C=C/c2ccccc2)c1C(=O)/C=C/c1ccc(Cl)cc1 | 19.4%
14 | O=C(/C=C/c1cccs1)Nc1ncc(Cc2ccccc2F)s1 | -13.8% (active)
